From PubChem BioAssay
An excerpt weighted towards active compounds, which were near 2.6% of everything screened.
Mcl-1 Bim block – disrupts Bim peptide binding to human Mcl-1; 0.1% of 190,000 active; inhibition, % at 10 µM; Bead-based flow cytometry, Bim peptide-Mcl-1 binding; Q07820; in the data active = inhibition above about 40%;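 also: 0% = no compound tracer wells and 100% = peptide blocker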
Mcl1-Noxa inh – disrupts binding of human Mcl-1 to Noxa peptide | TR-FRET Mcl-1/Noxa peptide binding, 2 h | inhibition, % at 21.7 µM | 1.5% of 220,000 active | AID 1022;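 active = compounds that cut the protein-peptide binding signal by more than 50% relative to plate controls in a single-dose test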;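 also: His-tagged Mcl-1 with rhodamine Noxa BH3 peptide and terbium anti-His antibody; 0% = Mcl-1 plus Noxa peptide wells and 100% = peptide-only wells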
14-3-3 Bad PPI – disrupts binding of bovine 14-3-3 zeta to phospho-Bad peptide; TR-FRET 14-3-3zeta/Dy647-pBad peptide displacement, 1 h; inhibition, % at 21.7 µM; 0.71% of 220,000 active; AID 781;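 active = inhibition above about 70%, limit read from the data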;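 also: 0% = full 14-3-3 plus peptide FRET controls and 100% = background without 14-3-3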
Target sequence (P63103 whole entry, looked up): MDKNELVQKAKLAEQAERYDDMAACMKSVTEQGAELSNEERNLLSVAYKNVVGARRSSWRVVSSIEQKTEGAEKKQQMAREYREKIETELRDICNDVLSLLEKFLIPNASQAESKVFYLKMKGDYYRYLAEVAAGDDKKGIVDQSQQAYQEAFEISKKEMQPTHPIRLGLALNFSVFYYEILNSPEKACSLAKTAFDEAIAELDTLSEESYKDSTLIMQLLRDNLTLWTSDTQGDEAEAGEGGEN
eIF4E-4G inh – blocks eIF4E binding to eIF4G. TR-FRET eIF4E-eIF4GI(517-606) binding, 2 h. inhibition, % at 21.7 µM. 0.37% of 220,000 active. AID 782;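 active = inhibition above about 30%, limit read from the data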;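 also: 0% = full FRET control wells and 100% = background wells lacking eIF4GI fragment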
Mcl1-Bid inh – Mcl-1/Bid interaction inhibition; TR-FRET Mcl-1/Bid-Dy647 peptide binding, 1536-well; inhibition, % at 21.7 µM; 0.97% of 220,000 active; AID 1021;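 active = compounds that cut the binding signal by more than half at the single screening dose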;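 also: His-tagged Mcl-1 with europium anti-His antibody binding Bid BH3 peptide; 0% = Mcl-1 plus peptide wells and 100% = peptide-only wells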
MCL1 BIM primary – disrupts human MCL1 binding to BIM-BH3 peptide | 0.68% of 320,000 active | inhibition, % at 10.9 µM | GST-MCL1 / FITC-Bim-BH3 fluorescence polarization;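 active = inhibition above the mean inhibition of all tested compounds plus 3 SD, set per campaign, cut at about 40% in these data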;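 also: 0% = DMSO wells and 100% = unlabeled Bim-BH3 peptide control; higher means more loss of mP so more displacement of Bim peptide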
Bcl-xL conf – Bcl-xL (human) inhibition, MCL1 counter-screen confirmation | AID 2166 | GST-Bcl-xL / FITC-Bim BH3 peptide FP binding | inhibition, % at 10.9 µM | 54% of 1,700 active | shares compounds with MCL1 BIM primary;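 active = inhibition above a cutoff equal to the mean inhibition of all tested compounds plus 3 SD, cut at about 30% in these data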;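 also: 0% = DMSO wells and 100% = unlabeled Bim BH3 control peptide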
Target sequence (Q07817 whole entry, looked up): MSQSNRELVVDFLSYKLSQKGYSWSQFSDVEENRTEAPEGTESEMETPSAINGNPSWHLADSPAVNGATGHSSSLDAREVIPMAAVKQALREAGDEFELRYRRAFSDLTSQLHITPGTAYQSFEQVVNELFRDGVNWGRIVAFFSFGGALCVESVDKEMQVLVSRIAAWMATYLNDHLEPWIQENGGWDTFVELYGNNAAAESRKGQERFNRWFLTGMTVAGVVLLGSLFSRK
MCL1 BIM confirm – MCL1-BIM-BH3 interaction inhibition, confirmation | shares compounds with MCL1 BIM primary | GST-MCL1 / FITC-Bim-BH3 fluorescence polarization | inhibition, % at 10.9 µM | 61% of 1,700 active | AID 2168;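 active = inhibition above the average of all tested compounds plus 3 SD, cut at about 40% in these data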;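 also: 0% = DMSO wells and 100% = unlabeled Bim-BH3 control peptide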
* = called active by the depositor; · = not tested or not shown; + = active, no number.

SMILES | Mcl-1 Bim block | Mcl1-Noxa inh | 14-3-3 Bad PPI | eIF4E-4G inh | Mcl1-Bid inh | MCL1 BIM primary | Bcl-xL conf | MCL1 BIM confirm
O=C(CN1CCCCC1)NC(=O)NCc1ccccc1 | -4.0 | 7.8 | -17.7 | 7.1 | -14.7 | 4.1 | · | ·
CCC(=O)Nc1ccc2nc3c(=O)[nH]c(=S)[nH]c3nc2c1 | · | · | · | · | · | 98.0* | 107.2* | 160.6*
Cc1ccc(-c2[nH]c(=O)n3ccncc23)s1 | 2.0 | 8.9 | 63.8 | 5.7 | -89.7 | 56.5* | 66.0* | 91.0*
CCC1(c2ccccc2)NC(=O)N(CC(=O)Nc2ccc(OC)nc2)C1=O (configuration not stated) | · | · | · | · | · | + | 168.2* | +
CSc1ccc(C2C(C#N)=C(N)Oc3cc4c(cc32)OCO4)cc1 (configuration not stated) | 0.0 | 10.4 | -5.5 | -5.5 | -23.9 | 43.4* | 3.3 | 6.6
CCCCn1c2c(c3ccccc31)CCc1nonc1-2 | · | · | · | · | · | -3.0 | · | ·
CCCCNC(=O)Oc1c(Br)cc2sc(=O)oc2c1Br | · | 51.8* | -4.0 | 3.5 | -23.7 | 77.1* | 36.1* | 58.5*
O=C(O)c1ccccc1N=Nc1ccc(O)cc1 | · | · | · | · | · | 63.5* | 51.9* | 59.8*
Cc1ccc(S(=O)(=O)c2c(C)nn(-c3ccccc3)c2OC(=O)c2ccc(Br)o2)cc1 | -2.0 | 35.5 | -8.4 | 2.9 | 48.8 | 13.9 | · | ·
O=C1Nc2ccccc2N2CCCC12 (configuration not stated) | 1.0 | 2.1 | 9.5 | 25.8 | -59.8 | 7.4 | · | ·
O=C(CSc1nnc(-c2ccco2)c(-c2ccco2)n1)c1ccccc1 | 1.0 | 96.4* | 18.8 | 11.4 | 39.8 | 43.3* | 43.1* | 77.6*
CC1=Nc2ccccc2/C1=C\c1nc(-c2ccc(C(F)(F)F)cc2)oc1O | -1.0 | -1.7 | 22.6 | -6.1 | 2.6 | 57.8* | 100.0* | 126.5*
CC(C)OC(=O)CC(=O)c1sc2nc3c(cc2c1N)CN(C)CC3 | 6.0 | 57.0* | 4.8 | 1.3 | -15.9 | 98.3* | 59.9* | 72.1*
Cc1ccc(C2Nc3ccccc3NC3=C2C(=O)CC(C)(C)C3)c(O)c1 (configuration not stated) | · | · | · | · | · | 52.1* | 67.2* | 93.7*
O=C(O)c1c2c(nc3ccccc13)/C(=C/c1ccc(O)cc1)CC2 | 2.0 | 55.1* | 35.2 | 8.9 | -19.2 | 53.8* | 33.9* | 53.9*
CN(CCO)c1nc(N)c(C#N)c(CC#N)c1C#N | · | 21.6 | -5.1 | -0.6 | -15.7 | 2.8 | · | ·
Cc1c(Cl)cnc(NC(=O)COC(=O)c2ccc([N+](=O)[O-])s2)c1Cl | -4.0 | 93.9* | 3.4 | 23.2 | 6.5 | 60.5* | 34.2* | 47.9*
N#C/C(=C/c1ccco1)C(N)=S | · | -6.0 | -3.8 | -1.4 | -12.4 | 58.0* | 17.5 | 24.6
CC(C)C1NC2(C(=O)c3ccccc3C2=O)C2C(=O)N(c3ccc(F)cc3)C(=O)C12 (configuration not stated) | -7.0 | 47.9 | 10.3 | 4.2 | -19.6 | 64.3* | 11.3 | 6.7
CCCCC1=CC2=C(c3ccco3)C(=O)C(C)(OC(=O)c3ccc(OC)cc3)C(=O)C2=CN1C1CCCC1 (configuration not stated) | · | · | · | · | · | 135.4* | 64.0* | 79.2*
CC(=O)COC(=O)C1CCN(S(=O)(=O)c2cc([N+](=O)[O-])ccc2Cl)CC1 | · | 8.2 | 20.5 | 2.2 | 10.6 | 18.4 | · | ·
CC(=O)Nc1ccc2[nH]c3ccccc3c2c1 | -1.0 | -18.1 | 16.1 | 2.7 | -27.5 | 3.1 | · | ·
O=C(NC(=S)N1CCN(c2nc(-c3ccccc3)cs2)CC1)c1cncc(Br)c1 | 0.0 | -59.1 | -41.1 | -12.9 | -112.5 | -1.6 | · | ·
CCn1cc(C(=O)Nc2ccccc2C(=O)OC)cn1 | · | · | · | · | · | 4.3 | · | ·
O=C(O)CC/C(=N\NC(=O)c1ccccc1Br)c1ccccc1 | -6.0 | -3.9 | -16.3 | -8.0 | -4.4 | 4.9 | · | ·
SMILES | Mcl-1 Bim block | Mcl1-Noxa inh | 14-3-3 Bad PPI | eIF4E-4G inh | Mcl1-Bid inh | MCL1 BIM primary | Bcl-xL conf | MCL1 BIM confirm
Cc1cc(C)c[n+](-c2nc3ccccc3nc2[N-]S(=O)(=O)c2ccc(Br)s2)c1 | -3.0 | 15.5 | -1.4 | 0.8 | 9.7 | 47.2* | 63.3* | 92.1*
O=C(O)CCCN1C(=O)/C(=C/C=C/c2ccco2)SC1=S | · | 94.3* | 75.7* | 32.4* | 34.2 | 80.1* | 24.6 | 31.1
CC(=O)Nc1ccccc1NC(=O)C/C(C)=N/NC(=O)C1CCCCC1 | · | · | · | · | · | 3.9 | · | ·
O=C(NC1CCSc2ccccc21)c1cccc([N+](=O)[O-])c1 (configuration not stated) | · | · | · | · | · | 4.1 | · | ·
CCCCC1=CC2=C(c3ccco3)C(=O)C(C)(OC(=O)c3ccc(OC)cc3)C(=O)C2=CN1CCCCO (configuration not stated) | · | 3.5 | -1.2 | 1.5 | -83.2 | 89.3* | 13.3 | 10.0
c1ccc(Nc2nc3ccccc3n3nnnc23)cc1 | -2.0 | 0.9 | -4.5 | 3.7 | -5.4 | 60.9* | 33.8* | 32.9
CC1(C)Cc2c(C#N)c(N)sc(=S)c2CS1 | 2.0 | 40.9 | 62.6 | -4.8 | -15.8 | 70.7* | 70.5* | 88.3*
OC(c1ccc(F)cc1)(C1CCCCC1)C(CN1CCOCC1)c1ccccc1 (configuration not stated) | · | · | · | · | · | 3.6 | · | ·
O=C(Cc1ccsc1)Nc1ccccc1F | · | · | · | · | · | 6.0 | · | ·
Cc1cccc(NC(=S)N/N=C/c2cccc(O)c2)c1C | · | -19.3 | -2.9 | -0.6 | -62.3 | -0.3 | · | ·
O=C(O)COc1ccc(C(NC(=O)c2c(F)cccc2F)NC(=O)c2c(F)cccc2F)cc1 | · | · | · | · | · | 6.0 | · | ·
CN1C=CC2=C(C#N)C(N)C(C#N)(C#N)[C@H](c3ccccc3)[C@H]2C1 (some centres not stated) | -5.0 | -17.1 | 1.4 | 2.7 | -23.2 | 92.3* | 30.9* | 30.9
CCC(C)(C)n1nnnc1C(c1ccccc1)N1CCc2ccccc2C1 (configuration not stated) | -5.0 | 1.3 | 1.9 | -0.1 | 3.6 | 3.0 | · | ·
CCN1/C(=C/C=C/C=C/C=C/c2sc3ccccc3[n+]2CC)Sc2ccccc21 | · | · | · | · | · | 8.5 | · | ·
CC(=O)c1csc(COc2ccc(Cl)cc2)n1 | · | 1.6 | -2.0 | -0.4 | -5.8 | 4.7 | · | ·
Nc1nn2cc(-c3ccc(Br)cc3)nc2c2ccccc12 | · | 17.0 | 46.4 | -2.1 | 8.8 | 2.1 | · | ·
O=C(CS(=O)CC(=O)Nc1cccnc1)Nc1ccc(F)cc1 (configuration not stated) | · | · | · | · | · | 7.8 | · | ·
CCC(C)C(=O)Nc1nc(-c2ccc3c(c2)NC(=O)CO3)cs1 (configuration not stated) | -1.0 | 28.2 | 14.4 | -0.4 | -10.5 | 9.7 | · | ·
